# According to ChEMBL document CHEMBL2218924, “A broad activity screen in support of a chemogenomic map for kinase signalling research and drug discovery” (Biochem J, 2013):
# Experiments:
# [1] = target: Serine/threonine-protein kinase PAK 6 (Homo sapiens) (UniProt Q9NQU5); conditions: at 1 µM
# [2] = target: Serine/threonine-protein kinase PAK 6 (Homo sapiens) (UniProt Q9NQU5); conditions: at 10 µM
# [3] = target: Activated CDC42 kinase 1 (Homo sapiens) (UniProt Q07912); conditions: at 1 µM
# [4] = target: Activated CDC42 kinase 1 (Homo sapiens) (UniProt Q07912); conditions: at 10 µM
# [5] = target: ALK tyrosine kinase receptor (Homo sapiens) (UniProt Q9UM73); conditions: at 1 µM
# [6] = target: ALK tyrosine kinase receptor (Homo sapiens) (UniProt Q9UM73); conditions: at 10 µM
# [7] = target: T1, AMP-activated protein kinase, AMPK (Homo sapiens) (UniProt P54646+O43741+P54619+Q9UGJ0+Q9Y478+Q13131+Q9UGI9); conditions: at 1 µM
# [8] = target: T1, AMP-activated protein kinase, AMPK (Homo sapiens); conditions: at 10 µM
# [9] = target: T2, Mitogen-activated protein kinase kinase kinase 5 (Homo sapiens) (UniProt Q99683); conditions: at 1 µM
# T2 sequence (whole entry): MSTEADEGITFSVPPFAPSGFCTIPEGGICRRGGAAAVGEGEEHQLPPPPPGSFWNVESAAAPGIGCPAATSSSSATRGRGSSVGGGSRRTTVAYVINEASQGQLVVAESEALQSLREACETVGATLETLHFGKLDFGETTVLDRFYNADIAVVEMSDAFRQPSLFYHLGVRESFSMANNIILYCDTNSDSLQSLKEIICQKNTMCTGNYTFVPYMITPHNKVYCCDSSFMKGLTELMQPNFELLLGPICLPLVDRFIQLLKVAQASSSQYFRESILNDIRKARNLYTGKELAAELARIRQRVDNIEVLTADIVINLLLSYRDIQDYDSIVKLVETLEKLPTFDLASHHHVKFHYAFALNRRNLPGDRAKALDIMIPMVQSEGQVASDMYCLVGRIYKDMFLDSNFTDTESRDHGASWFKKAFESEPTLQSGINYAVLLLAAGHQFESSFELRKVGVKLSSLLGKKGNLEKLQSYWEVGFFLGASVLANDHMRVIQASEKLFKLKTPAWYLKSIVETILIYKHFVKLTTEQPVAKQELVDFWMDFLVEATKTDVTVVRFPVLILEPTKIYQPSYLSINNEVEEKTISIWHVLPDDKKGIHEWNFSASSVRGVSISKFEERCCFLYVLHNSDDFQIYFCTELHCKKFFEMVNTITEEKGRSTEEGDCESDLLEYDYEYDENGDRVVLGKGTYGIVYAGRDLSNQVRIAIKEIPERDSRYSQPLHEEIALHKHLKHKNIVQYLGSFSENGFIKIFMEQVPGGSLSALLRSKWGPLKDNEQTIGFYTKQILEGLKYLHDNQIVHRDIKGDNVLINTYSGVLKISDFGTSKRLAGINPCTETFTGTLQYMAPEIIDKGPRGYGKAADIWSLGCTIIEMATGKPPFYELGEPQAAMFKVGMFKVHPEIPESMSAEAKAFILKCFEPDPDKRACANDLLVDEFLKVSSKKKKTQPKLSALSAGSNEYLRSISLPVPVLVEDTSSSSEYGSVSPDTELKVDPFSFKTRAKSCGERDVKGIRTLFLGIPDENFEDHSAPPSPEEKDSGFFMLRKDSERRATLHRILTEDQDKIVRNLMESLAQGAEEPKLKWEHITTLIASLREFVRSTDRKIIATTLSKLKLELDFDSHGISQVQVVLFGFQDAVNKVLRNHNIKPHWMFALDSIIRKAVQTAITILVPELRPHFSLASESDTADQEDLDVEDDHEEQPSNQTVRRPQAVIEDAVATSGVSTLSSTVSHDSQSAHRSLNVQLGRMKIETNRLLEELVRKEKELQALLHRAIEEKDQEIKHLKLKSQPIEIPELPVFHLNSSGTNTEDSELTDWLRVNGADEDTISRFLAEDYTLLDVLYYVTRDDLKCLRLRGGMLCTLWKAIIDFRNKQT
# [10] = target: Platelet-derived growth factor receptor alpha (Homo sapiens) (UniProt P16234); conditions: at 1 µM
# [11] = target: PAS domain-containing serine/threonine-protein kinase (Homo sapiens) (UniProt Q96RG2); conditions: at 1 µM
# [12] = target: Serine/threonine-protein kinase PAK 5 (Homo sapiens) (UniProt Q9P286); conditions: at 1 µM
# [13] = target: Serine/threonine-protein kinase PAK 5 (Homo sapiens) (UniProt Q9P286); conditions: at 10 µM
# [14] = target: PAS domain-containing serine/threonine-protein kinase (Homo sapiens) (UniProt Q96RG2); conditions: at 10 µM
# [15] = target: T3, Activin receptor type-1B (Homo sapiens) (UniProt P36896); conditions: at 1 µM
# T3 sequence (whole entry): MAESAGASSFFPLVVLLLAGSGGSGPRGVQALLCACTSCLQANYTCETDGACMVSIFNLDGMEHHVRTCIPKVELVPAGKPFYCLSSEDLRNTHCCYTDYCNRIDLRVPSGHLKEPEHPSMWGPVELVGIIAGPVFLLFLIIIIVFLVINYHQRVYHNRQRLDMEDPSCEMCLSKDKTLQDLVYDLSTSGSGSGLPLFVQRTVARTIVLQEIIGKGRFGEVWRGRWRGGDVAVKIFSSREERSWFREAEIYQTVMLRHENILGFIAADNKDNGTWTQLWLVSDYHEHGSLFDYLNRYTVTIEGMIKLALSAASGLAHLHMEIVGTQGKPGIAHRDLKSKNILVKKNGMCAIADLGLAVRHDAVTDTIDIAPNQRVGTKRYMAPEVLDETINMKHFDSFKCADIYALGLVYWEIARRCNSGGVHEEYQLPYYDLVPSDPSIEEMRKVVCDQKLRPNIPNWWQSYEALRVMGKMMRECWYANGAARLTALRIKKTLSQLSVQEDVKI
# [16] = target: T3, Activin receptor type-1B (Homo sapiens); conditions: at 10 µM
# [17] = target: T4, AMP-activated protein kinase (AMPK) alpha-1/beta-1/gamma-1 (Homo sapiens) (UniProt P54619+Q9Y478+Q13131); conditions: at 1 µM
# [18] = target: T4, AMP-activated protein kinase (AMPK) alpha-1/beta-1/gamma-1 (Homo sapiens); conditions: at 10 µM
# [19] = target: T5, NUAK family SNF1-like kinase 1 (Homo sapiens) (UniProt O60285); conditions: at 1 µM
# T5 sequence (whole entry): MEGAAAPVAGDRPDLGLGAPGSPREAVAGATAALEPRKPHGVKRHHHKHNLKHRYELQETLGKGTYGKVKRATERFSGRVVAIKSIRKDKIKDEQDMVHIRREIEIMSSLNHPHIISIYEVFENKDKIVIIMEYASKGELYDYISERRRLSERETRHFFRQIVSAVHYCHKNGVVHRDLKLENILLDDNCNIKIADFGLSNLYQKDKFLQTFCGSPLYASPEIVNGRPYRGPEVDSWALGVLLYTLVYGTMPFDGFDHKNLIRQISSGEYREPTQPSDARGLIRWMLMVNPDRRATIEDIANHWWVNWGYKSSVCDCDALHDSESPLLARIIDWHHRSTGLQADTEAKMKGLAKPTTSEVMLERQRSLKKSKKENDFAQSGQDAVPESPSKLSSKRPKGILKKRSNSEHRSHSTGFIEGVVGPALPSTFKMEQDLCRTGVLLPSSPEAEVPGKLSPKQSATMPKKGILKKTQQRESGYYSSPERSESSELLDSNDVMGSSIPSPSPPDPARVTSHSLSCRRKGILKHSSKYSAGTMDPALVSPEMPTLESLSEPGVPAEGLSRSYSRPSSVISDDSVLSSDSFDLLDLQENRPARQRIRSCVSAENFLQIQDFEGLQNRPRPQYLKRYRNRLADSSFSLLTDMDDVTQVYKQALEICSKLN
# [20] = target: T5, NUAK family SNF1-like kinase 1 (Homo sapiens); conditions: at 10 µM
# ALK tyrosine kinase receptor (Homo sapiens), sequence (Q9UM73 19-1620 limits assumed): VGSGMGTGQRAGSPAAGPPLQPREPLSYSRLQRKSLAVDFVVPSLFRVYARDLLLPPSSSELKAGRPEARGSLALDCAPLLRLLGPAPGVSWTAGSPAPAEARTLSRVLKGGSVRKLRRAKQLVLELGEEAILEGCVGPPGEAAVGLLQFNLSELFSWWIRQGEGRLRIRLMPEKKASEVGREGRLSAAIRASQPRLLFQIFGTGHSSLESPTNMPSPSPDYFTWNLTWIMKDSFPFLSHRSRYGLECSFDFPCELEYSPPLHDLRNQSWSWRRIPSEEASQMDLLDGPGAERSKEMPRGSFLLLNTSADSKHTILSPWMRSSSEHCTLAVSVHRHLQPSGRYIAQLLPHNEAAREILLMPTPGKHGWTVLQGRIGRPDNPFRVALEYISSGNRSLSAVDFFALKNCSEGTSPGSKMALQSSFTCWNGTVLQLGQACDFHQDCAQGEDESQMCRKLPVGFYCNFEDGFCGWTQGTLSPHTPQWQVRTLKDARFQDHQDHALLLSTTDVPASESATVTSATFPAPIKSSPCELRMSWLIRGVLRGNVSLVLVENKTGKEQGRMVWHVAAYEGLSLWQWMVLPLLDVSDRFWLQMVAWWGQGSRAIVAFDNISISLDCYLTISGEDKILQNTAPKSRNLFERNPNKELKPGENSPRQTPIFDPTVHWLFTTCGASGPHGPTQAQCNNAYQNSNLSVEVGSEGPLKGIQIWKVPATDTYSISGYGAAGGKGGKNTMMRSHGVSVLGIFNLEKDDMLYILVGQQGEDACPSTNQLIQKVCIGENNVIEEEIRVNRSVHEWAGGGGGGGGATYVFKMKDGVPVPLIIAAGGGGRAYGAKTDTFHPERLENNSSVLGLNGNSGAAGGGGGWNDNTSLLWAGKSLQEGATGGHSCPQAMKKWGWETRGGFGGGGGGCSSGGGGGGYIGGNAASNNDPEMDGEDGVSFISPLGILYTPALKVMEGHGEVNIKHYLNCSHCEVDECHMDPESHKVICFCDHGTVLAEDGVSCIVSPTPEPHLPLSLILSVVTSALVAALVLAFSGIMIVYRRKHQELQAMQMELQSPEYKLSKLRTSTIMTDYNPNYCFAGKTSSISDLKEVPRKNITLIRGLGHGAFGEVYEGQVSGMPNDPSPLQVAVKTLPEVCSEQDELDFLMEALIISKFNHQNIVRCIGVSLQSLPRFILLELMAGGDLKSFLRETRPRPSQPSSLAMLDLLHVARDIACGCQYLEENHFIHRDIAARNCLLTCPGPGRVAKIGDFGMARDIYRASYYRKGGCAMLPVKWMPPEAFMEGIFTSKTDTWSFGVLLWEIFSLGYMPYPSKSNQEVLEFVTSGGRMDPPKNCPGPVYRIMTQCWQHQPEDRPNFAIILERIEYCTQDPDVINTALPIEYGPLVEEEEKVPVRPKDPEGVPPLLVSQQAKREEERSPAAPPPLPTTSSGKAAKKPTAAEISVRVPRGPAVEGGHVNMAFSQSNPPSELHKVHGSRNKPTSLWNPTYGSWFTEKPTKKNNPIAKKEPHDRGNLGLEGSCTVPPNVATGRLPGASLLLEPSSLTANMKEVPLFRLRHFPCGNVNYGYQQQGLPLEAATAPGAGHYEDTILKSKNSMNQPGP
# Serine/threonine-protein kinase PAK 5 (Homo sapiens), sequence (Q9P286 whole entry, looked up, the tested form may be a part): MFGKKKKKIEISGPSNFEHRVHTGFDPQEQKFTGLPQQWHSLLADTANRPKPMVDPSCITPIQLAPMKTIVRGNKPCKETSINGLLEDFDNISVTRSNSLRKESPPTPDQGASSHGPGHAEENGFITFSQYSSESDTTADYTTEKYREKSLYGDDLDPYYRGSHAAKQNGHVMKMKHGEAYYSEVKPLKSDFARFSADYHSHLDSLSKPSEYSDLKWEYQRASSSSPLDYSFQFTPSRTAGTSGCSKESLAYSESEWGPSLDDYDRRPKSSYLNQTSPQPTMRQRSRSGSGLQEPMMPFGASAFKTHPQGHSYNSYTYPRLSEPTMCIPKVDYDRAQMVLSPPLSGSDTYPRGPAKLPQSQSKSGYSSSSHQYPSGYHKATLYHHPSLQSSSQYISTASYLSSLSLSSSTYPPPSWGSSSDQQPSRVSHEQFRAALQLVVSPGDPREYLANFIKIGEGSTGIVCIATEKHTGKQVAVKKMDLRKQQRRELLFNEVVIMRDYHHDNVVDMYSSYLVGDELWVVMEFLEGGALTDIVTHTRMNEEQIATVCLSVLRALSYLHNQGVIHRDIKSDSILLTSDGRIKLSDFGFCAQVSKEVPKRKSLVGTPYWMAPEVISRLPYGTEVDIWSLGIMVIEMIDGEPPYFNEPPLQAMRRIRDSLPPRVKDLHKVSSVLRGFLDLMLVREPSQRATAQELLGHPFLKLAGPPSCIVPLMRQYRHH
# Platelet-derived growth factor receptor alpha (Homo sapiens), sequence (P16234 whole entry, the tested form may be a part): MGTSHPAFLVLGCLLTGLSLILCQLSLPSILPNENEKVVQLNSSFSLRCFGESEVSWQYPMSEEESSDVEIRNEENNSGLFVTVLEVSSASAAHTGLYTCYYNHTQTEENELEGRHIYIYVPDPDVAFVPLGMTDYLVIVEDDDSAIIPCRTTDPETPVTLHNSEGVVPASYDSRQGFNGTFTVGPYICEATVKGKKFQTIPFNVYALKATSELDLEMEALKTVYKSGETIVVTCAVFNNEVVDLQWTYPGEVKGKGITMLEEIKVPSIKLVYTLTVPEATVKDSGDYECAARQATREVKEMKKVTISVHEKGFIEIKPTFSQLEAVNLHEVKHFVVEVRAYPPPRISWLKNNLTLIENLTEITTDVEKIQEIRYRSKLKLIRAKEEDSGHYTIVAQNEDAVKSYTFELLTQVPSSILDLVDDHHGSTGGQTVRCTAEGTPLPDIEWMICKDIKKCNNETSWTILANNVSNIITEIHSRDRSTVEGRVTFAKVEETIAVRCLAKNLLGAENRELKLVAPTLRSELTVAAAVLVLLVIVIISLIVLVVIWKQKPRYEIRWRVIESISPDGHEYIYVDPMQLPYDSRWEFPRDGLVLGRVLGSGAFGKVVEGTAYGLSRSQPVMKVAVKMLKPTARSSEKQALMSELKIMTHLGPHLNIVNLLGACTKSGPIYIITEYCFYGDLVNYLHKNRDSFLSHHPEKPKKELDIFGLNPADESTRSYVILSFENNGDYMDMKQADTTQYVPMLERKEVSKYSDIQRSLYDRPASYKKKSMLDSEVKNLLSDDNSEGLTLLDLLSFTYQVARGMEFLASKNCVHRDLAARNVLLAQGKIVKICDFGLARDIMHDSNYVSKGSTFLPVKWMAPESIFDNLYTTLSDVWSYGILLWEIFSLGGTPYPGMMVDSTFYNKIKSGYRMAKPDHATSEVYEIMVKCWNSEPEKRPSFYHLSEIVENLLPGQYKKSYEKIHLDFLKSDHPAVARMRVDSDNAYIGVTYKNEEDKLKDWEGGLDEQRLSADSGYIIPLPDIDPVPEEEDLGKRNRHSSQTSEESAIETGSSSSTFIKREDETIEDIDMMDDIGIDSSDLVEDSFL
# Serine/threonine-protein kinase PAK 6 (Homo sapiens), sequence (Q9NQU5 whole entry, looked up): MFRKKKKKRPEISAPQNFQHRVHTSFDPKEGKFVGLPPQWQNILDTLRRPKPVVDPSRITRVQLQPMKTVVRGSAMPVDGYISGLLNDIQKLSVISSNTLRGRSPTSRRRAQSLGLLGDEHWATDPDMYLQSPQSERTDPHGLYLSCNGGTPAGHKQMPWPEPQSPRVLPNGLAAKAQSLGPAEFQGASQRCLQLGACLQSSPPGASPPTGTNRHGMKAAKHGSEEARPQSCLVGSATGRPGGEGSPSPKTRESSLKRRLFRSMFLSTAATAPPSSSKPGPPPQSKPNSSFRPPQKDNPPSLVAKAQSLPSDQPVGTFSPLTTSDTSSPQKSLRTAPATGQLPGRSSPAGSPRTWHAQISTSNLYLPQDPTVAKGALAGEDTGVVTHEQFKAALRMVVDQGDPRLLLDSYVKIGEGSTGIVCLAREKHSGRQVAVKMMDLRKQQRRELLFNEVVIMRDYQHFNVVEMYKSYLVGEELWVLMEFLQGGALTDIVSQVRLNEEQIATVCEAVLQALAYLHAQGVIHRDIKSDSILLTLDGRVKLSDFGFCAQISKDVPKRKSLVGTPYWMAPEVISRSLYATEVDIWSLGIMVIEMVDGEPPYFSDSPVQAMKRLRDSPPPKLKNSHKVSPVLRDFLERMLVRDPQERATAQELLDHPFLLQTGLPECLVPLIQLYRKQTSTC
# Activated CDC42 kinase 1 (Homo sapiens), sequence (Q07912 whole entry, looked up): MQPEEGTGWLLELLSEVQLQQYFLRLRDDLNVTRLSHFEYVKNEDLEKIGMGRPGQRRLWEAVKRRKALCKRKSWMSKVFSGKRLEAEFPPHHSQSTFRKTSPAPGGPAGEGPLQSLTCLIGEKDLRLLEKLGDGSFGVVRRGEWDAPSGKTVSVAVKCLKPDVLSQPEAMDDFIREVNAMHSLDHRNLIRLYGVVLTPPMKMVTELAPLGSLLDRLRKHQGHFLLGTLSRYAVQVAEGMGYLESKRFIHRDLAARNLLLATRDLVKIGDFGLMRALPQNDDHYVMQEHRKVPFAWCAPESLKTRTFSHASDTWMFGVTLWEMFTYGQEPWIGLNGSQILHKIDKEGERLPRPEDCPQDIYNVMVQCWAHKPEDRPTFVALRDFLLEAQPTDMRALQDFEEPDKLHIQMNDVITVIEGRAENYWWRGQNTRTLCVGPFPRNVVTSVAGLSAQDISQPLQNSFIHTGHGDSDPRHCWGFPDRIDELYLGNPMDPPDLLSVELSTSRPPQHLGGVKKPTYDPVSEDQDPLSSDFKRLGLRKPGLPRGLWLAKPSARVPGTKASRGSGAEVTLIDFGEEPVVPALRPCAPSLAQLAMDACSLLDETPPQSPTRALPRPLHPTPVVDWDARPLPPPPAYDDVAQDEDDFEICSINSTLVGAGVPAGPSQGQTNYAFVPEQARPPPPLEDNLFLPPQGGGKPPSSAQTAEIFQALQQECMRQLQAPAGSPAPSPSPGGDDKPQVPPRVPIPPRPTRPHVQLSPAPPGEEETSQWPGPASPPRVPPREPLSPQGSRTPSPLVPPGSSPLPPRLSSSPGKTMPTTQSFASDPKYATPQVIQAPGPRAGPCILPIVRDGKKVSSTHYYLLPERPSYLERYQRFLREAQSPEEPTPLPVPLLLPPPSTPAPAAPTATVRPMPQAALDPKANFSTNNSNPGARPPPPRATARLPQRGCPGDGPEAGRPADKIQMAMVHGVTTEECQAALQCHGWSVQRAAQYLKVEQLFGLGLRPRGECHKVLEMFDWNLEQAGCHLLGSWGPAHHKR
compound,measurement,setting,value
N/C(=N\[N+](=O)[O-])N/N=C\c1ccc(-c2cccc([N+](=O)[O-])c2)o1,residual activity,[1],82%
same,residual activity,[2],70%
same,residual activity,[3],85%
same,residual activity,[4],71%
same,residual activity,[5],85%
same,residual activity,[6],69%
same,residual activity,[7],90%
same,residual activity,[8],97%
same,residual activity,[9],96%
same,residual activity,[10],83%
CC(C)c1nn(-c2c(Cl)cccc2Cl)c2nc(Cc3ccc(OCCO)cc3)[nH]c(=O)c12,residual activity,[11],142%
O=[N+]([O-])/C=C/c1ccc2c(c1)OCO2,residual activity,[12],103%
same,residual activity,[13],92%
same,residual activity,[2],102%
same,residual activity,[11],107%
same,residual activity,[14],87%
same,residual activity,[3],83%
same,residual activity,[4],69%
same,residual activity,[5],84%
same,residual activity,[6],101%
same,residual activity,[15],133%
same,residual activity,[16],93%
same,residual activity,[17],89%
same,residual activity,[18],80%
same,residual activity,[7],101%
same,residual activity,[8],78%
same,residual activity,[19],107%
same,residual activity,[20],87%
same,residual activity,[9],109%
same,residual activity,[10],114%
O=C1Nc2ccc(Cl)cc2/C1=C/c1cc(Cl)c(O)c(Cl)c1,residual activity,[11],111%
C[S+]([O-])c1ccc(-c2nc(-c3ccc(F)cc3)c(-c3ccncc3)[nH]2)cc1 (stereo unspecified),residual activity,[12],105%
same,residual activity,[13],104%
same,residual activity,[1],110%
same,residual activity,[2],100%
same,residual activity,[11],113%
same,residual activity,[14],113%
same,residual activity,[3],93%
same,residual activity,[4],39%
same,residual activity,[5],122%
same,residual activity,[6],93%
same,residual activity,[15],87%
same,residual activity,[16],23%
same,residual activity,[17],109%
same,residual activity,[18],94%
same,residual activity,[7],104%
same,residual activity,[8],90%
same,residual activity,[19],97%
same,residual activity,[20],94%
same,residual activity,[9],138%
same,residual activity,[10],110%
c1ccc2c(-c3ccncc3)c[nH]c2c1,residual activity,[11],99%
CC(C)(C)c1cc(C=C(C#N)C#N)cc(Br)c1O,residual activity,[1],111%
same,residual activity,[2],96%
same,residual activity,[11],80%
same,residual activity,[14],44%
same,residual activity,[3],106%
same,residual activity,[4],73%
same,residual activity,[15],114%
same,residual activity,[16],48%
same,residual activity,[17],110%
same,residual activity,[18],53%
same,residual activity,[7],97%
same,residual activity,[19],116%
same,residual activity,[20],106%
same,residual activity,[9],108%
same,residual activity,[10],120%
COc1ccc(CNC(=O)Nc2ncc([N+](=O)[O-])s2)cc1,residual activity,[11],133%
CC(C)[C@H](CO)Nc1nc(Nc2cccc(Cl)c2)c2ncn(C(C)C)c2n1,residual activity,[12],50%
same,residual activity,[13],11%
same,residual activity,[1],57%
same,residual activity,[2],13%
same,residual activity,[11],135%
same,residual activity,[14],116%
same,residual activity,[3],45%
same,residual activity,[4],14%
same,residual activity,[5],71%
same,residual activity,[6],26%
same,residual activity,[17],92%
same,residual activity,[18],42%
same,residual activity,[7],95%
same,residual activity,[8],48%
same,residual activity,[19],84%
same,residual activity,[20],33%
same,residual activity,[9],102%
CCc1nc(-c2ccc(OC)cc2)[nH]c1-c1ccncc1,residual activity,[12],111%
same,residual activity,[13],105%
same,residual activity,[11],128%
same,residual activity,[4],69%
same,residual activity,[17],101%
same,residual activity,[10],114%
